Measured values from PMC5540273 (PLoS ONE, 2017).

These compounds were tested on T1, NDR1. Conditions: concentration: 1 μM, replicates: in singlicate; n = 1.
T1 construct: gene STK38
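Note: KINOMEscan kinase panel screen.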

SMILES | %Inh [%]
N#CC1(c2cccc(C(=O)Nc3cccc(Oc4ccc5nc(NC(=O)C6CC6)sc5n4)c3)c2)CC1 | 18
O=C(Nc1n[nH]c2nc(-c3ccccc3)ccc12)C1CC1 [SB-708999] | 0
CC(C)c1nc(-c2cccc(NS(=O)(=O)c3c(F)cccc3F)c2)c(-c2ccnc(Nc3ccc(N4CCOCC4)nc3)n2)s1.Cl [GSK1723980] | 32
Cl.Cl.NCC(NC(=O)c1cc(-c2cccnc2)c(-c2ccnc3[nH]ccc23)s1)c1ccccc1 (stereo not shown) [GSK1323434] | 67
COC(=O)Nc1nc2cc(Oc3ccc(NC(=O)Nc4cccc(SC)c4)cc3)ccc2[nH]1.Cl [GW697999] | 11
O=C(Nc1n[nH]c2nc(-c3ccccc3O)ccc12)C1CC1 [SB-711880] | 6
O=C(Nc1n[nH]c2cc(-c3cccs3)ccc12)C1CC1 [SB-731284] | 27
O=C(Nc1c(F)cccc1F)c1cc(C(=O)c2ccccc2F)c[nH]1 [GSK1326180] | 0
Cc1ccc(Nc2ccnc(Nc3ccc(C)c(F)c3)n2)cc1O.Cl [GW582868] | 0
COc1cccc(-c2nc(-c3ccccc3)[nH]c2-c2ccncc2)c1 [SB-610250] | 9
CCn1cnc2c(NCc3ccccc3)ncnc21 [SKF-96418] | 30
Cl.Cl.NC(CNC(=O)c1cc(Br)c(-c2ccnc3[nH]ccc23)s1)c1ccccc1 (stereo not shown) [GSK1322949] | 96.4
CN(c1ccc(F)c(NC(=O)c2cccc(OC(C)(C)C#N)c2Cl)c1)c1ccc2nc(NC(=O)C3CC3)sc2n1 | 0
Fc1cc(Cl)ccc1Nc1ccnc2cc(-c3ccc(CN4CCOCC4)o3)ccc12 [GW560109] | 0
COc1cc(Nc2ccnc3cc(-c4ccncc4)ccc23)cc(OC)c1OC.Cl [GW494610] | 17
Cc1ccc(O)cc1Nc1ccnc2cc(-c3ccc(CN4CCCCC4)o3)ccc12 [GW557777] | 0
Nc1ncc(-c2ccc3nccc(-c4ccncc4)c3c2)cc1S(=O)(=O)N1CCCCC1 [GSK1693850] | 30
COc1ccc(C)c(Nc2ccnc(Nc3ccc(-c4cnc[nH]4)cc3)n2)c1.Cl [GW784041] | 22
Fc1cc(Cl)ccc1Nc1ccnc2cc(-c3ccc(CN4CCSCC4)o3)ccc12 [GW560106] | 12

SMILES | %Inh [%]
Cc1ccc(NC(=O)c2ccnc(N3CCCCC3)c2)cc1-c1ccc(C(=O)NCC2CC2)cc1 [GW775610] | 0
CCOc1nccc(-c2c(-c3ccc(F)cc3)ncn2C2CCNCC2)n1 [SB-249175] | 6
O=C(O)C(F)(F)F.O=c1[nH]ccc2nc(N[C@@H]3CCNC3)nc(Nc3ccc4c(c3)S(=O)(=O)CC4)c12 [GSK2181306] | 89
c1ccc(Oc2ccc(Nc3ccnc4cc(-c5ccc(CN6CCCCC6)o5)ccc34)cc2)nc1 [GW567143] | 0
Cc1ccc(C)c(NC(=O)Nc2ccc(C)c(-c3ccc(C(=O)Nc4ccncc4)cc3)c2)c1 [GSK1398473] | 29
Cn1cc(-c2cnc(N)c3c(-c4ccc5c(c4)CCN5C(=O)Cc4ccccc4)csc23)cn1 [GSK2593074] | 10
O=C(O)C(F)(F)F.O=c1[nH]ccc2nc(N[C@@H]3CCNC3)nc(Nc3cc(Cl)cc(Cl)c3)c12 [GSK2188764] | 82
Cl.O=C(Nc1ccc(Oc2ccc3[nH]c(NC(=O)c4ccco4)nc3c2)cc1)Nc1cc(C(F)(F)F)ccc1F [GW683134] | 0
Cc1cccc(Nc2nc(NCCN)ncc2C(N)=O)c1 [GSK1292139] | 21
CC(C)NCC(Cc1ccccc1)NC(=O)c1cc(Br)c(-c2ccnc3[nH]ccc23)s1.Cl.Cl (stereo not shown) [GSK1383281] | 90.3
Nc1cccc(-c2ccc3c(N)n[nH]c3c2)c1 [GSK2193613] | 27
COc1cc(Nc2nccc(N3CCC(NS(=O)(=O)c4ccc(NC(C)=O)cc4)CC3)n2)cc(OC)c1OC [GSK1379825] | 0
Cc1nn2c(=O)cc(N3CCO[C@H](C)C3)nc2n1Cc1cccc(Cl)c1Cl [GSK2373693] | 0
CN1CCN(Cc2ccc(NC(=O)Nc3ccc(N(C)c4ccnc(Nc5ccc(CS(C)(=O)=O)cc5)n4)cc3)cc2)CC1.Cl [GW827654] | 0
COC(=O)Nc1nc2ccc(Oc3ccc(CC(=O)Nc4cc(C(F)(F)F)ccc4F)cc3)cc2[nH]1 [GW680903] | 0
COc1ccc(C2=C(Nc3cccc(O)c3)C(=O)NC2=O)cc1 [SB-390766] | 9
CN(C)c1ncnc2nc[nH]c12 [SKF-31736] | 35
Cc1cc(-c2ccnc(Nc3cccc(C#N)c3)n2)cc(C)c1O [GSK1440913] | 10
